Test results: PubChem BioAssay (EPA / NIEHS)
Inconclusive results are not listed. Activity calls are given as the source filed them. How the source made its calls, unless noted: active means hit-call score of the fitted dose curve at least 0.9, where 1 is the maximum; inactive means score below 0.9.

Experiments:
[1] = biological target: PGR (gene 5241) (UniProt P06401); experiment: TOX21_PR_BLA_Followup_Antagonist_ratio: Tox21 HEK293 Progesterone Receptor (PR) Antagonism Beta-lactamase Follow-Up Assay, Ratio (AID 2283934; active means hit-call score of the fitted dose curve at least 0.9, where 1 is the maximum;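 further: PR-UAS-bla HEK293T cells stimulated with 1 nM R5020 agonist for 16 hr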)
PGR (gene 5241), sequence (P06401 whole entry, looked up): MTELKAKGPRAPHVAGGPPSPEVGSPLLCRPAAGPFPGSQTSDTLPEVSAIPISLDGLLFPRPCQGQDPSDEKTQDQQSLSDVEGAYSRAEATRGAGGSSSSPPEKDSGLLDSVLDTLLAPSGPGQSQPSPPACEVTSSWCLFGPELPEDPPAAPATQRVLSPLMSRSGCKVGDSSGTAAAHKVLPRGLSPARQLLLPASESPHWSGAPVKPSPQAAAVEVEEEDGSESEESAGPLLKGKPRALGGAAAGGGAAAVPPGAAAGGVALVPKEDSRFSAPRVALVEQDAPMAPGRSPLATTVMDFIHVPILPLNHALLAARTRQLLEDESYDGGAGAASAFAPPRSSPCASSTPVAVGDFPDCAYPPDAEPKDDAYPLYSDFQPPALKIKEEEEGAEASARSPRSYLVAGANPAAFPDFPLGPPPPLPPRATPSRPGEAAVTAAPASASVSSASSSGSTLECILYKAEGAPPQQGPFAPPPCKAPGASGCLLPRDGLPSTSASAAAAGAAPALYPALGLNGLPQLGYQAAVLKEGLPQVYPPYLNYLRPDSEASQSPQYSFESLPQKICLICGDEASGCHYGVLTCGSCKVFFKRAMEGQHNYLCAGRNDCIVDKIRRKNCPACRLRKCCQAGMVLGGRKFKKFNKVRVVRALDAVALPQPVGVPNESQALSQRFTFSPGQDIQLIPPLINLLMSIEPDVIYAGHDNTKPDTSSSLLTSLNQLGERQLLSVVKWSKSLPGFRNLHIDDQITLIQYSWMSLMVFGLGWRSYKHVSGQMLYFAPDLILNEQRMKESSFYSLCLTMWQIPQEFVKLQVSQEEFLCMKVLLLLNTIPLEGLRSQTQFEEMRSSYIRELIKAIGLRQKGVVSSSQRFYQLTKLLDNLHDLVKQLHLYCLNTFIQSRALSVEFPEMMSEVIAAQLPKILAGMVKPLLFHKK
Description: TOX21_PR_BLA_Followup is a secondary assay for specificity for the TOX21_PR_BLA_Agonist assay. To differentiate true PR agonists from cytotoxic substances, this follow up assay is multiplexed with a cell viability assay. The compounds were also tested for auto fluorescence that may interfere with the biological target readout resulting in potential false positives and/or negatives. To identify the compounds that stimulate PR signaling, a PR-UAS-bla GripTite cell line i.e. PR-UAS-bla HEK293T (Invitrogen, Carlsbad, CA, USA) containing a beta-lactamase reporter gene under the control of an UAS response element was used to screen Tox21 10K compound library. […] TOX21_PR_BLA_Followup_Antagonist_ratio is an assay readout measuring reporter gene via receptor activity and designed using inducible reporter (beta lactamase induction) detected with GAL4 b-lactamase reporter gene. The signal is derived from the ratio of cleaved (ch2) to uncleaved (ch1) reporter gene substrate used as the measure of target activity.Data from the assay component TOX21_PR_BLA_Followup_Antagonist_ratio was analyzed into 1 assay endpoint. This assay endpoint, TOX21_PR_BLA_Followup_Antagonist_ratio, was analyzed in the positive analysis fitting direction relative to DMSO as the negative control and baseline of activity. […]

[2] = TOX21_PR_BLA_Followup_Agonist_viability: Viability Assessment in the Tox21 HEK293 Progesterone Receptor (PR) Agonism Beta-lactamase Follow-Up Assay (AID 2283935; active means hit-call score of the fitted dose curve at least 0.9, where 1 is the maximum;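 further: signal loss means lower viability so actives are cytotoxic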)
How it was run: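 Viability is read as CellTiter-Glo luminescence, where loss of signal indicates cytotoxicity. The cells are PR-UAS-bla HEK293T given compounds for 16 hr at 37C and 5% CO2, in the same wells used for the bla readout.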

[3] = TOX21_PR_BLA_Followup_Antagonist_viability: Viability Assessment in the Tox21 HEK293 Progesterone Receptor (PR) Antagonism Beta-lactamase Follow-Up Assay (AID 2283936; active means hit-call score of the fitted dose curve at least 0.9, where 1 is the maximum;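 further: cells exposed to compound with R5020 agonist for 16 h; hits lower the luminescence signal meaning cytotoxicity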)
How it was run: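 PR-UAS-bla HEK293T cells in medium with 2% charcoal-stripped FBS were treated with compounds plus R5020 for 16 hr at 37C. After the beta-lactamase read, CellTiter-Glo was added to the same wells and luminescence read after 30 min at room temperature.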

[4] = CEETOX_H295R_ESTRADIOL_noMTC: CeeTox H295R High-throughput Steroidogenesis Assay for Estradiol, maximum tolerated concentration (MTC) filtered results only (AID 2283919); settings: actives raise or lower the signal
How it was run: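 Readout: dansyl-derivatized estradiol quantified by LC-MS/MS in medium from H295R cells dosed 48 h (0.1% DMSO) following 48 h forskolin (10 uM) prestimulation. Gain or loss of signal fitted against DMSO; no MTC filtering applied.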

[5] = CEETOX_H295R_PROG_noMTC: CeeTox H295R High-throughput Steroidogenesis Assay for Progesterone (PROG), maximum tolerated concentration (MTC) filtered results only (AID 2283920); settings: actives raise or lower the signal
Description: (§1) CEETOX_H295R is a cell-based, multiplexed-readout assay that uses H295R, a human adrenal gland cell line, with measurements taken at 48 hours after chemical dosing in a 96-well plate.CEETOX_H295R_PROG_noMTC is one of 12 assay component(s) measured or calculated from the CEETOX_H295R assay (11 hormones and 1 viability assay). It is designed to make measurements of hormone induction, a form of inducible reporter, as detected with absorbance signals by HPLC-MS-MS technology. The concentrations for these components have not been pre-filtered for the maximum tolerated concentration (MTC) based on the MTT assay (_noMTC).Data from the assay component CEETOX_H295R_PROG_noMTC was analyzed into 1 assay endpoint. This assay endpoint, CEETOX_H295R_PROG_noMTC, was analyzed with bidirectional fitting relative to DMSO as the negative control and baseline of activity. […]
Cell culture and media preparation procedures were conducted in accordance with OECD Test No. 456 guidelines, with minor modifications. […] For steroid quantification, media samples were shipped to OpAns, LLC (Durham, NC) on dry ice, and samples were thawed to room temperature prior to liquid-liquid extraction. […] Steroid hormones were separated by HPLC, eluted using a reverse phase C18 gradient with electrospray positive ionization, followed by quantification by tandem mass spectrometry (MS/MS). Data were acquired on a MassHunter Workstation Acquisition version B03.01 (Agilent Technologies, Inc.) and processed using MassHunter Quantitative Analysis for QQQ. Accuracy was determined for each hormone analyte from 3 standards to determine upper and lower limits of quantification (ULOQ and LLOQ, respectively) using a 7-point standard curve. Precision and accuracy of the extraction and quantification methods were calculated as the percent relative standard deviation (%RSD) of the spiked standards and percent spiked standard recovered, respectively. […] Test medium was removed following chemical exposure, and cell viability was evaluated in the same wells by MTT. […]

[6] = CEETOX_H295R_ESTRONE_noMTC: CeeTox H295R High-throughput Steroidogenesis Assay for Estrone, maximum tolerated concentration (MTC) filtered results only (AID 2283921); settings: actives raise or lower the signal
Description: as §1, with “plate.CEETOX_H295R_ESTRONE_noMTC” for “plate.CEETOX_H295R_PROG_noMTC”, “CEETOX_H295R_ESTRONE_noMTC” for “CEETOX_H295R_PROG_noMTC”, “CEETOX_H295R_ESTRONE_noMTC,” for “CEETOX_H295R_PROG_noMTC,”
Cell culture and media preparation procedures were conducted in accordance with OECD Test No. 456 guidelines, with minor modifications. […] For steroid quantification, media samples were shipped to OpAns, LLC (Durham, NC) on dry ice, and samples were thawed to room temperature prior to liquid-liquid extraction. […] Steroid hormones were separated by HPLC, eluted using a reverse phase C18 gradient with electrospray positive ionization, followed by quantification by tandem mass spectrometry (MS/MS). […]

[7] = CEETOX_H295R_CORTISOL_noMTC: CeeTox H295R High-throughput Steroidogenesis Assay for Cortisol, maximum tolerated concentration (MTC) filtered results only (AID 2283916); settings: actives raise or lower the signal
How it was run: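 H295R human adrenal cells prestimulated 48 h with 10 uM forskolin, then exposed 48 h to chemical in 0.1% DMSO; cortisol in medium quantified by HPLC-MS/MS; bidirectional fit vs DMSO baseline, concentrations not MTT-filtered for MTC.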

[8] = CEETOX_H295R_CORTIC_noMTC: CeeTox H295R High-throughput Steroidogenesis Assay for Corticosterone (CORTIC), maximum tolerated concentration (MTC) filtered results only (AID 2283917); settings: actives raise or lower the signal
How it was run: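 Corticosterone secreted into the medium was measured by reverse-phase C18 HPLC with tandem MS after MTBE extraction. Cells (H295R) had 48 h forskolin (10 uM) stimulation before 48 h chemical exposure; gain or loss of signal was fitted relative to DMSO.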

[9] = CEETOX_H295R_DOC_noMTC: CeeTox H295R High-throughput Steroidogenesis Assay for DOC, maximum tolerated concentration (MTC) filtered results only (AID 2283918); settings: actives raise or lower the signal
How it was run: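 H295R cells prestimulated 48 h with 10 uM forskolin, then exposed 48 h to chemical in 0.1% DMSO. 11-Deoxycorticosterone in medium measured by MTBE extraction and HPLC-MS/MS; bidirectional fit vs DMSO, no MTC filter.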

[10] = CEETOX_H295R_TESTO_noMTC: CeeTox H295R High-throughput Steroidogenesis Assay for Testosterone (TESTO), maximum tolerated concentration (MTC) filtered results only (AID 2283924); settings: actives raise or lower the signal
How it was run: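 Medium testosterone, measured by HPLC-MS/MS after liquid-liquid extraction, was fitted in both directions relative to DMSO without MTC filtering. Adrenal H295R cells received 48 h chemical exposure (0.1% DMSO final) after 48 h forskolin (10 uM) prestimulation; viability by MTT.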

C#C[C@]1(O)CC[C@H]2[C@@H]3CCc4cc(OC)ccc4[C@H]3CC[C@@]21C
outcome [1]: inactive
outcome [2]: inactive
outcome [3]: inactive

COC(=O)C1CCC(C(=O)OC)CC1 (stereo not drawn)
outcome [4]: inactive
outcome [5]: inactive
outcome [6]: inactive

CC(C)OC(=O)c1ccccc1C(=O)OC(C)C
outcome [7]: inactive
outcome [8]: inactive
outcome [9]: inactive
outcome [5]: inactive

CCCCCCCOC(=O)c1ccccc1C(=O)OCCCCCCC
outcome [7]: inactive
outcome [8]: inactive
outcome [9]: inactive
outcome [5]: inactive
outcome [10]: inactive

C(=C(c1ccccc1)c1ccccc1)c1ccccc1
AC50 [1]: 30.7 µM (active)
outcome [2]: inactive
outcome [3]: inactive
